Test [1] relates to HaCat. Description: Cytotoxic Profiling of Annotated Libraries Using Quantitative High-Throughput Screening (AID 1296008). For max response: % is set by controls: 0 for no effect and ±100 for the full control effect. As to conditions: Five cell lines viability, CellTiter-Glo ATP luminescence, 48-72 h; max response: stronger effect = lower value. Summed up:
(§1)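 Cells exposed to compounds for 48 or 72 hr at 37 degrees Celsius. Viability read as ATP-coupled luminescence with CellTiter-Glo after 10 min at room temperature.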
For orientation: Cellular ATP, detected with luciferase, serves as a proxy for viable cell number.

The next test concerns KB-3-1. Described as above. The note with it: Five cell lines viability, CellTiter-Glo ATP luminescence, 48-72 h; max response: stronger effect = lower value. In outline:
as §1

The test system of the next test is NIH3T3. Described as above. As to conditions: Five cell lines viability, CellTiter-Glo ATP luminescence, 48-72 h; max response: stronger effect = lower value. Summed up:
as §1

Test [2] deals with HACAT. Description: qHTS assay to identify novel small-molecules to repurpose for Merkel cell carcinoma treatment (AID 1296009). As to conditions: MCC and control cell lines, CellTiter-Glo viability, 72 h; at 44.8 µM (top of the series) unless noted. Summed up:
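CellTiter-Glo luminescence after 72 hr compound exposure at 37 degree celsius gave cell viability. Libraries NPC and MIPE were run as 8- and 11-point dose responses; RLUs normalized to DMSO (negative) and no-cell (cytotoxicity) controls.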
A general note: In qHTS, concentration-response curves come from the screen itself.

Results filed as inconclusive are left out. A number with no mark means an inactive call. Activity calls are given as the source filed them. Calls come from the whole dose curve; as a rule, active = well fitted inhibition curve with a large enough effect; inconclusive = small, poorly fitted or top-dose-only effect; inactive = flat fitted curve, though single readings scatter.
Note: nearly all actives have a fitted effect of over 60% in size.

With `O=c1[nH]c2ccc(C#CCN3CCC(Cc4ccccc4)CC3)cc2[nH]1`, the max response in the test with HaCat [1] is 0.764%; in the test with KB-3-1, -17.6%.
In the same order, the values of `CC(C)CCNC(=O)[C@H](CC(C)C)NC(=O)[C@H]1O[C@@H]1C(=O)O` are -18.1% and 2.67%.
Turning to `NC(N)=N/N=C/c1ccccc1Cl`, the max response is -18.8% in the test on HaCat [1], -14.8% in the test with KB-3-1 and -25.1% in the test on NIH3T3.
With `C=C(C)C(=O)O[C@H]1/C(C=O)=C\CC/C(CO)=C/[C@H]2OC(=O)C(=C)[C@@H]2[C@@H]1OC`, the compound was called inactive with HaCat [1] and in the test on HACAT [2]. In the test on KB-3-1, the max response was 9.81%.

Source of the values: PubChem BioAssay (NCATS).
